According to PubChem BioAssay (Tox21):
Records with an inconclusive call do not appear. Activity calls are given as the source filed them. Unless noted, the call rests on the fitted dose curve; in most records, active means well fitted curve in the direction sought with a large enough effect in the repeat runs; inconclusive means weak or mixed curves; inactive means no such curve, though single readings can be large; an effect the other way counts as inactive or inconclusive.

What was measured:
[1] = biological target: Estrogen receptor (Homo sapiens) (UniProt P03372); assay: qHTS assay to identify small molecule antagonists of the estrogen receptor alpha (ER-alpha) signaling pathway (AID 743069; active means well fitted curve in the direction sought with a large enough effect in the signal ratio in the repeat runs, not every such curve was filed as active; the % refers to the signal ratio)
Estrogen receptor (Homo sapiens), sequence (P03372 whole entry, looked up): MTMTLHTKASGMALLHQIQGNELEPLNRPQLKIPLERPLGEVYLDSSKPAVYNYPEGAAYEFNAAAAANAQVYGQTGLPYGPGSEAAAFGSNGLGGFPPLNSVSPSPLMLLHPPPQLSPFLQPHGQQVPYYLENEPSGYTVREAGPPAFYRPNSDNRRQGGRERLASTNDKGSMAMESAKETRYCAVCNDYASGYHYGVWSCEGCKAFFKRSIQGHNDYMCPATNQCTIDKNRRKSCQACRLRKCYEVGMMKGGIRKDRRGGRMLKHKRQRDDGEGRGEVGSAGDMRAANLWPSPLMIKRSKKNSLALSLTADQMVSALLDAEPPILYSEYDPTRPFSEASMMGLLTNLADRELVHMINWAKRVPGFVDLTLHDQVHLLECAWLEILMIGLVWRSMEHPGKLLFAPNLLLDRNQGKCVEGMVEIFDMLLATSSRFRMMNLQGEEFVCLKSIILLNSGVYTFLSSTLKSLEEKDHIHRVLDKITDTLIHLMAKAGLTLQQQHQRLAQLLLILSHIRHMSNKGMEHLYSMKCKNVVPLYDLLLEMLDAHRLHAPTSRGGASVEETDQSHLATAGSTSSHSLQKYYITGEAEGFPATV
Outline: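 In this cell-based reporter format, GripTite HEK293 cells harbouring ER-alpha-UAS-bla were grown overnight with 2% charcoal-stripped FBS, dosed with DMSO-dissolved compounds, then challenged with 17beta-estradiol. After 18 hr at 37C, beta-lactamase activity was detected by FRET fluorescence.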

[2] = qHTS assay to identify small molecule antagonists of the estrogen receptor alpha (ER-alpha) signaling pathway - cell viability counter screen (AID 743074; calls by dose curve; further: nearly all actives have a fitted effect of over 45% in size)
[3] = biological target: Estrogen receptor (Homo sapiens) (UniProt P03372); assay: qHTS assay to identify small molecule agonists of the estrogen receptor alpha (ER-alpha) signaling pathway (AID 743075; calls by dose curve)
[4] = biological target: Estrogen receptor (Homo sapiens) (UniProt P03372); assay: qHTS assay to identify small molecule agonists of the estrogen receptor alpha (ER-alpha) signaling pathway using the BG1 cell line (AID 743079); conditions: BG1Luc4E2 cells, ERE-luciferase agonist, 22 h; activation: at 70.3 µM (top of the series); further: nearly all actives have a fitted effect of over 20% in size; further: potency means the concentration at half of the fitted maximal effect
[5] = qHTS assay to identify small molecule antagonists of the estrogen receptor alpha (ER-alpha) signaling pathway using the BG1 cell line (AID 743080; calls by dose curve;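 further: BG1 cells stimulated with 17beta-estradiol alongside compound; nearly all actives have a fitted effect of over 25% in size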)
Outline: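 Quantitative HTS on the Tox21 10K library: BG1 cells with endogenous ER-alpha and ERE-luciferase reporter, 17beta-estradiol stimulation, 21.5 h compound exposure, luminescence endpoint with parallel fluorescence cytotoxicity counter-read.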

[6] = qHTS assay to identify small molecule antagonists of the estrogen receptor alpha (ER-alpha) signaling pathway using the BG1 cell line - cell viability counter screen (AID 743081);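 further: compound given together with 17beta-estradiol as the ER stimulus; nearly all actives have a fitted effect of over 45% in size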
Aromatase (Homo sapiens) = Aromatase (Homo sapiens) (UniProt P11511); assay: qHTS assay to identify aromatase inhibitors (AID 743083); further: nearly all actives have a fitted effect of over 55% in size
Aromatase (Homo sapiens), sequence (P11511 whole entry, looked up): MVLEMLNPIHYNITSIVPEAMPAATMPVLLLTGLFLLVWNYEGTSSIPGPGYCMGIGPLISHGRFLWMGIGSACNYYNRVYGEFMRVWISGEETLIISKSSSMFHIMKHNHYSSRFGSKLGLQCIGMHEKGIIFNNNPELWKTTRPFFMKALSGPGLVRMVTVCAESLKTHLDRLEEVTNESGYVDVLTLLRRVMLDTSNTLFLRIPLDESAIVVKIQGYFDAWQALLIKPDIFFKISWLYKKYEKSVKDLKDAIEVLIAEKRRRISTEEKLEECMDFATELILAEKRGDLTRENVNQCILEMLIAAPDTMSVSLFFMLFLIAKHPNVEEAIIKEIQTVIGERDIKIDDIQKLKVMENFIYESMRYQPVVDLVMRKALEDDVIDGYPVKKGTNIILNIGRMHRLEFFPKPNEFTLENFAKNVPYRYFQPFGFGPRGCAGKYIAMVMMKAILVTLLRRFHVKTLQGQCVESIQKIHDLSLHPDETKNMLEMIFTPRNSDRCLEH

[7] = qHTS assay to identify aromatase inhibitors - cell viability counter screen (AID 743084);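 further: cells stimulated with testosterone during compound exposure; nearly all actives have a fitted effect of over 55% in size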
[8] = biological target: Aryl hydrocarbon receptor (Homo sapiens) (UniProt P35869); assay: qHTS assay to identify small molecule that activate the aryl hydrocarbon receptor (AhR) signaling pathway (AID 743085); further: nearly all actives have a fitted effect of over 15% in size; further: potency means the concentration at half of the fitted maximal effect;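 on activation: HG2L7.5c1 human HepG2 liver cells with stably integrated DRE-driven firefly reporter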
Aryl hydrocarbon receptor (Homo sapiens), sequence (P35869 whole entry, looked up): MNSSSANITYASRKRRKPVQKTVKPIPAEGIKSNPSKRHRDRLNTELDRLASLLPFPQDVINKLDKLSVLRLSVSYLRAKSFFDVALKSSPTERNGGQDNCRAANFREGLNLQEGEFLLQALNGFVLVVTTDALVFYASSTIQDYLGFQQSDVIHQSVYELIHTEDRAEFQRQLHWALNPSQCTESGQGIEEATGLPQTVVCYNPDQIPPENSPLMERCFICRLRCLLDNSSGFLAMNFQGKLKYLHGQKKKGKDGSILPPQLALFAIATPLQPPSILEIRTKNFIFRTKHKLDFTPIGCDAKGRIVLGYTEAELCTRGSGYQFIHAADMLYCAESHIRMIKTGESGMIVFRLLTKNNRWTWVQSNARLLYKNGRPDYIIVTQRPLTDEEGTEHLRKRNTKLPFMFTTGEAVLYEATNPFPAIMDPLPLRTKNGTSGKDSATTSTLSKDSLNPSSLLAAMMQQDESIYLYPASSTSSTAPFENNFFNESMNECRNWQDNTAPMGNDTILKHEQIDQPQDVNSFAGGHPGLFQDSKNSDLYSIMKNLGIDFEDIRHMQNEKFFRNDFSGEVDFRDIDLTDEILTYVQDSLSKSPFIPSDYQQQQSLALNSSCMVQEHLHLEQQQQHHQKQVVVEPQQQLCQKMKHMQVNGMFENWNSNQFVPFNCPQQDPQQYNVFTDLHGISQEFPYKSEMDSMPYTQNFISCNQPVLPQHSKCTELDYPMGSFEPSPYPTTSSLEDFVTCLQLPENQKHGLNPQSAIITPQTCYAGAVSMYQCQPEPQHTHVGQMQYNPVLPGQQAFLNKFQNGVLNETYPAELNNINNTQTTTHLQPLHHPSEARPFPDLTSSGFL
Outline: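 AhR agonist activity is inferred from enhanced light output of a DRE-controlled firefly luciferase reporter in HepG2 cells, measured with ONE-Glo following 24 h treatment at 37C.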

[9] = qHTS assay to identify small molecule that activate the aryl hydrocarbon receptor (AhR) signaling pathway - cell viability counter screen (AID 743086);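 further: HepG2 liver cells carrying the AhR DRE luciferase reporter; nearly all actives have a fitted effect of over 45% in size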
Outline: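 HepG2-AhR-luc (HG2L7.5c1) cells, 4000/well, treated 24 h at 37 C with compound; viability measured as CellTiter-Fluor fluorescence after 30 min in the same wells as the luciferase read.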

[10] = biological target: Peroxisome proliferator-activated receptor gamma (Homo sapiens) (UniProt P37231); assay: qHTS assay to identify small molecule agonists of the peroxisome proliferator-activated receptor gamma (PPARg) signaling pathway (AID 743094; active means well fitted activation curve with a large enough effect in the signal ratio in the repeat runs, not every such curve was filed as active; the % refers to the signal ratio)
Peroxisome proliferator-activated receptor gamma (Homo sapiens), sequence (P37231 whole entry, looked up): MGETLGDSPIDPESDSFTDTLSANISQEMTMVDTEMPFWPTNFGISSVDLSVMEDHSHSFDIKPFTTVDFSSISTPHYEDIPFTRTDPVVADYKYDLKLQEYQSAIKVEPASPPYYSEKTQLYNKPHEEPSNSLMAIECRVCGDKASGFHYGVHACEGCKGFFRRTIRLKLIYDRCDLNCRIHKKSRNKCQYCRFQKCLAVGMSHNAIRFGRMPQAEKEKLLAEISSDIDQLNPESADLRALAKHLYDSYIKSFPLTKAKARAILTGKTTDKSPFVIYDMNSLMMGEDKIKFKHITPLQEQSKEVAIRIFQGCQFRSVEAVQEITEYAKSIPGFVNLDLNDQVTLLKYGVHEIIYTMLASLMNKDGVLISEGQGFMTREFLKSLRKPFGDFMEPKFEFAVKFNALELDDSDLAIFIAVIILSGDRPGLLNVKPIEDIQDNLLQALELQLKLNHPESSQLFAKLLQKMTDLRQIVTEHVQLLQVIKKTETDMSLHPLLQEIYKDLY
Outline: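 Cells from the PPARg UAS-bla HEK293H line are plated and incubated 5 h at 37C. Compounds in DMSO are pinned in and left 17 h at 37C. LiveBLAzer B/G substrate is then added for 1 h at room temperature before fluorescence is measured.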

[11] = qHTS assay to identify small molecule phospholipidosis (PLD) inducers (AID 1259344; active means well fitted curve in the direction sought with a large enough effect; an effect the other way counts as inactive or inconclusive)
Outline: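 Image-based: LipidTOX Red pit count/intensity per well and per cell; HepG2, 24 h compound at 37 C, PFA fixation, Hoechst counterstain.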

[12] = biological target: Nuclear receptor subfamily 1 group I member 2 (Homo sapiens) (UniProt O75469); assay: CYP3A4 induction through human pregnane X receptor (PXR) by small molecules, qHTS assay (AID 1346984); further: nearly all actives have a fitted effect of over 40% in size
Outline: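 Quantitative HTS in DPX-2 cells, i.e. HepG2 transfected with PXR response element and CYP3A4-promoter luciferase. Compounds in DMSO incubated 24hr at 37C; then P450-Glo CYP3A4 substrate, 3uM final, 3hr; One-Glo luminescence.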

[13] = biological target: Nuclear receptor subfamily 1 group I member 2 (Homo sapiens) (UniProt O75469); assay: Human pregnane X receptor (PXR) activation by small molecules, qHTS assay (AID 1346985); further: nearly all actives have a fitted effect of over 40% in size
Outline: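 DPX-2 cells (HepG2 co-transfected with a PXR response element and a CYP3A4-promoter luciferase construct) were seeded at 2,000 per well, rested 5 hr at 37C, then exposed to DMSO-dissolved compounds for 24 hr. Activation was read as luciferase luminescence.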

[14] = test system: thyroid hormone receptor (rat, GH3 cells); assay: qHTS assay to identify small molecule agonists of the thyroid receptor (TR) signaling pathway (AID 743066; calls by dose curve)
[15] = biological target: Nuclear receptor subfamily 1 group I member 2 (Rattus norvegicus) (UniProt Q9R1A7); assay: Rat pregnane X receptor (rPXR) activation by small molecules, qHTS assay (AID 1346983); conditions: rPXR luciferase reporter cells, One-Glo luminescence, 24 h; max activation: active compounds read high; further: nearly all actives have a fitted effect of over 20% in size
Nuclear receptor subfamily 1 group I member 2 (Rattus norvegicus), sequence (Q9R1A7 whole entry, looked up): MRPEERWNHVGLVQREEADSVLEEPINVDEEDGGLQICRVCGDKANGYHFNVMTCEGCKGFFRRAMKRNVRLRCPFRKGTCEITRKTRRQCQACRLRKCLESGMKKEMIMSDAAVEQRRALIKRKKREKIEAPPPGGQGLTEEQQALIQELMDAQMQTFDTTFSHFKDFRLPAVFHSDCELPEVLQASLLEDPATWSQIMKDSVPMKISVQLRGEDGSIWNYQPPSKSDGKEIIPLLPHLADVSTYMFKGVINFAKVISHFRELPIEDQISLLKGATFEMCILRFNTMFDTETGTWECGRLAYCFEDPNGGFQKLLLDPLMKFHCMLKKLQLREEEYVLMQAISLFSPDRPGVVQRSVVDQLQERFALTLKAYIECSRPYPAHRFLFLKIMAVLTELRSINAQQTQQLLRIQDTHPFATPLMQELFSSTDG
Outline: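 Cell-based rPXR activation assay: rPXR cells, 2,000 per well, rested 5hr at 37 C, then exposed to compounds in DMSO for 24 hr at 37 C. Luciferase activity read by One-Glo luminescence after 30 min at room temperature.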

[16] = qHTS assay to identify small molecule antagonists of the thyroid receptor (TR) signaling pathway - cell viability counter screen (AID 743064); further: nearly all actives have a fitted effect of over 50% in size
Outline: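 In rat pituitary GH3.TRE-Luc reporter cells co-exposed to compound and 1 nM T3 for 23.5 h, cytotoxicity was assessed with CellTiter-Fluor in the same wells, read by fluorescence.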

[17] = qHTS assay to identify small molecule antagonists of the thyroid receptor (TR) signaling pathway (AID 743065); further: nearly all actives have a fitted effect of over 55% in size; further: potency means the concentration at half of the fitted maximal effect
Outline: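 GH3.TRE-Luc rat pituitary cells (two TREs driving luciferase) were dosed with compound, then stimulated with 1 nM T3 (final) for 23.5 h at 37 C. ONE-Glo luminescence was the read-out, with CellTiter-Fluor fluorescence as the cytotoxicity counter-screen.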
On the % scale 0 is the no-effect control and ±100 the full control effect.

CO[C@H]1C[C@@H]2CC[C@@H](C)[C@@](O)(O2)C(=O)C(=O)N2CCCC[C@H]2C(=O)O[C@H]([C@H](C)C[C@@H]2CC[C@@H](OC(=O)C(C)(CO)CO)[C@H](OC)C2)CC(=O)[C@H](C)/C=C(\C)[C@@H](O)[C@@H](OC)C(=O)[C@H](C)C[C@H](C)/C=C/C=C/C=C/1C
inactive: Potency [1] | Potency [2] | Potency [3] | Potency [5] | Potency [6] | Potency (Aromatase (Homo sapiens)) | Potency [7] | Potency [8] | Potency [9] | Potency [10] | Potency [11] | Potency [12] | Potency [13]
active: Potency [4] 23.7 µM

CCCCC/C=C\C/C=C\C/C=C\CCCCC(=O)O
inactive: Potency [14] | Potency [2] | Potency [6] | Potency (Aromatase (Homo sapiens)) | Potency [7] | Potency [8] | Potency [9] | Potency [11] | Potency [12] | Potency [13]

CO[C@@H]1[C@@H](O[C@@H]2O[C@H](C)[C@@H](O[C@H]3C[C@@](C)(O)[C@@H](O)[C@H](C)O3)[C@H](N(C)C)[C@H]2O)[C@@H](CC=O)C[C@@H](C)[C@@H](O[C@@H]2CC[C@H](N(C)C)[C@@H](C)O2)/C=C/C=C/C[C@@H](C)OC(=O)C[C@H]1O
inactive: Potency [1] | Potency [2] | Potency [3] | Potency [4] | Potency [5] | Potency [6] | Potency (Aromatase (Homo sapiens)) | Potency [7] | Potency [9] | Potency [10] | Potency [11] | max activation [15] -4.61%

COC(=O)[C@@H](N)CS
inactive: Potency [16] | Potency [17] | Potency [14] | Potency [1] | Potency [2] | Potency [3] | Potency [5] | Potency [6] | Potency (Aromatase (Homo sapiens)) | Potency [7] | Potency [9] | Potency [10] | Potency [11] | Potency [12] | Potency [13]
active: Potency [4] 26.6 µM

Nc1ncnc(Nc2ccc(Cl)cc2)n1
inactive: Potency [16] | Potency [17] | Potency [14] | Potency [1] | Potency [2] | Potency [3] | Potency (Aromatase (Homo sapiens)) | Potency [7] | Potency [10] | Potency [11]
active: Potency [4] 23.7 µM | Potency [8] 11.9 µM

CCN(CC)c1ccc(N=Nc2ccc(S(=O)(=O)N(C)C)cc2)c(S(=O)(=O)NCC[n+]2ccccc2)c1
inactive: Potency [16] | Potency [17] | Potency [14] | Potency [1] | Potency [2] | Potency [3] | Potency [5] | Potency (Aromatase (Homo sapiens)) | Potency [7] | Potency [9] | Potency [10] | Potency [11]

C=C1c2c(Cl)ccc(O)c2C(O)=C2C(=O)[C@]3(O)C(O)=C(C(N)=O)C(=O)[C@@H](N(C)C)[C@@H]3[C@@H](O)[C@H]12
inactive: Potency [16] | Potency [17] | Potency [14] | Potency [2] | Potency [3] | Potency [4] | Potency [6] | Potency (Aromatase (Homo sapiens)) | Potency [7] | Potency [8] | Potency [9] | Potency [10] | Potency [11]

CC1(C)S[C@@H]2[C@H](NC(=O)C(C(=O)Oc3ccc4c(c3)CCC4)c3ccccc3)C(=O)N2[C@H]1C(=O)O (stereo partly specified)
inactive: Potency [16] | Potency [17] | Potency [14] | Potency [1] | Potency [2] | Potency [3] | Potency [6] | Potency (Aromatase (Homo sapiens)) | Potency [7] | Potency [9] | Potency [10] | Potency [11]

CCOC(=O)Cc1cccc(-c2cc(CCCCCCc3ccc(O[C@H]4O[C@H](COC(C)=O)[C@@H](OC(C)=O)[C@H](OC(C)=O)[C@@H]4OC(C)=O)c(-c4cccc(CC(=O)OCC)c4)c3)ccc2O[C@H]2O[C@H](COC(C)=O)[C@@H](OC(C)=O)[C@H](OC(C)=O)[C@@H]2OC(C)=O)c1
inactive: Potency [16] | Potency [17] | Potency [14] | Potency [1] | Potency [2] | Potency [3] | Potency [4] | Potency [5] | Potency (Aromatase (Homo sapiens)) | Potency [7] | Potency [8] | Potency [9] | Potency [10] | Potency [11]

O=C(NOC[C@H](O)CO)c1ccc(F)c(F)c1Nc1ccc(I)cc1F
inactive: Potency [16] | Potency [17] | Potency [14] | Potency [1] | Potency [3] | Potency [4] | Potency [5] | Potency [6] | Potency (Aromatase (Homo sapiens)) | Potency [7] | Potency [9] | Potency [10] | Potency [11]

CCCCCCCCCCCCCCCC(=O)OC[C@@H](COP(=O)([O-])OCC[N+](C)(C)C)OC(=O)CCCCCCCCCCCCCCC
inactive: Potency [16] | Potency [17] | Potency [14] | Potency [1] | Potency [3] | Potency [5] | Potency [6] | Potency (Aromatase (Homo sapiens)) | Potency [7] | Potency [8] | Potency [9] | Potency [10] | PLD induction [11] -0.903% [at 1.53 µM]
active: Potency [4] 29.8 µM

CN[C@@H]1[C@@H](O)[C@@H](O[C@@H]2[C@@H](O)[C@H](OC3OC(CN)=CCC3N)[C@@H](N)C[C@H]2N)OC[C@]1(C)O (stereo partly specified)
inactive: Potency [16] | Potency [17] | Potency [14] | Potency [2] | Potency [6] | Potency (Aromatase (Homo sapiens)) | Potency [7] | Potency [8] | Potency [9] | Potency [10] | Potency [11]

Cc1cc(Nc2ccccc2C(=O)O)ccc1Cl
active: Potency [17] 26.6 µM | Potency [8] 26.6 µM
inactive: Potency [16] | Potency [14] | Potency [2] | Potency [3] | Potency [5] | Potency (Aromatase (Homo sapiens)) | Potency [7] | Potency [11]

CO[C@H]1[C@@H](O)[C@H](N)[C@@H](O[C@H]2O[C@H]([C@H](C)N)CC[C@H]2N)[C@H](O)[C@@H]1N(C)C(=O)CN
active: Potency [4] 33.5 µM
inactive: Potency [16] | Potency [17] | Potency [14] | Potency [1] | Potency [3] | Potency [5] | Potency [6] | Potency (Aromatase (Homo sapiens)) | Potency [7] | Potency [8] | Potency [9] | Potency [10] | Potency [11]

CN=C(NC)NCc1ccccc1
inactive: Potency [16] | Potency [17] | Potency [14] | Potency [1] | Potency [2] | Potency [3] | Potency [5] | Potency [6] | Potency (Aromatase (Homo sapiens)) | Potency [7] | Potency [8] | Potency [9] | Potency [10] | Potency [11]
